# According to PubChem BioAssay (NCATS):
# Inconclusive results are not listed. For some assays here: Results with a measured potency or affinity are listed apart. Active and inactive are the calls of the source. Unless noted, the rule behind the calls is not given here.
# Assay: not given
# Conditions: Ebola virus entry assay, blue channel (ratio component)
row,Structure (SMILES),outcome
1,NC(CS)C(=O)O (configuration not stated),inactive
2,Cc1ncsc1CCCl,inactive
3,CN1CC(=O)NC1=N,inactive
4,CCCC(=O)O[C@]1(C(=O)COC(=O)CC)CC[C@H]2[C@@H]3CCC4=CC(=O)CC[C@]4(C)[C@H]3[C@@H](O)C[C@@]21C,inactive
5,CC(=O)NC1CCSC1=O (configuration not stated),inactive
6,NC/C=C/C(=O)O,inactive
7,COc1c2c(cc3c1OCO3)CCN(C)C2,inactive
8,NC(CO)(CO)CO,inactive
9,CCN[C@@H](C)Cc1cccc(C(F)(F)F)c1,inactive
10,CC1(C)OC[C@@H]2O[C@@]3(C(=O)O)OC(C)(C)O[C@H]3[C@@H]2O1,inactive
11,Nc1nc(N)nc(NC2CC2)n1,inactive
12,CCCCN(CCCC)CCCOC(=O)c1ccc(N)cc1,inactive
13,CCCCCCCC(=O)[O-].CCCCCCCC(=O)[O-].[Zn+2],inactive
14,CCN(CC)C(C)CN1c2ccccc2Sc2ccccc21 (configuration not stated),inactive
15,CO[C@@]1(NC(=O)C(C(=O)O)c2ccc(O)cc2)C(=O)N2C(C(=O)O)=C(CSc3nnnn3C)CO[C@@H]21 (some centres not stated),inactive
16,CCO[C@H](Cc1ccc(OCCc2ccc(OS(C)(=O)=O)cc2)cc1)C(=O)O,inactive
17,C=CCN1CCc2nc(N)sc2CC1,inactive
18,CC(C)(CO)[C@@H](O)C(=O)NCCCO,inactive
19,CC(C(=O)c1ccccc1)N(C)C (configuration not stated),inactive

row,Structure (SMILES),outcome
1,O=C(O)[C@H](O)c1ccccc1,inactive
2,CC(Cc1ccccc1)N(C)Cc1ccco1 (configuration not stated),inactive
3,Cc1cc(=O)oc2cc(O[C@@H]3SC[C@@H](O)[C@H](O)[C@H]3O)ccc12,inactive
4,O=C(O)c1ccccc1-c1ccc(C(F)(F)F)cc1,inactive
5,NC(Cc1ccc(Cl)cc1)C(=O)O (configuration not stated),inactive
6,c1ccc(N2CCNCC2)cc1,inactive
7,COC(=O)[C@@H]1[C@H]2C[C@H]3c4[nH]c5ccccc5c4CCN3C[C@@H]2CC[C@@H]1O,inactive
8,CCCC(=O)Nc1ccc(O)c(C(C)=O)c1,inactive
9,CCN[C@@H](C)Cc1ccccc1,inactive
10,Cc1c(NC(=O)c2cccnc2)c(=O)n(-c2ccccc2)n1C,inactive
11,CCCCCCn1c(=O)c2c(ncn2C)n(C)c1=O,inactive
12,CCC1(c2ccccc2)C(=O)N(COC)C(=O)N(COC)C1=O,inactive
13,CC(=O)NCc1c(I)c(NC(C)=O)c(I)c(C(=O)O)c1I,inactive
14,COP(=S)(OC)Oc1ccc(SC)c(C)c1,inactive
15,O=C(O)CCC(=O)O,inactive
16,O=c1c(-c2ccc(O)cc2)coc2cc(O)cc(O)c12,inactive
17,NC(=O)NC(=O)Cc1ccccc1,inactive
18,CCOc1ncc(F)c(=O)[nH]1,inactive
19,Cc1cn([C@@H]2O[C@H](CO)[C@@H](O)[C@H]2F)c(=O)[nH]c1=O,inactive

# Assay: qHTS assay for measurement of the activity of small molecule inhibitors on Zika virus induced Caspase-3 activity in human iPSC derived neural progenitor cells (hNPCs) (AID 1224857; active = well fitted inhibition curve with a large enough effect; note: % of control where 0% means no effect; nearly all actives have a fitted effect of over 65% in size)
# Conditions: hNPCs ZIKV-induced caspase-3/7, Caspase-Glo luminescence, 6 h; series mostly up to 45.7 µM; activity change, negative = inhibition: at the top concentration
# Summary of the method: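 Caspase-3/7 induction by a 6-hour ZIKV infection was quantified with a luminescent Caspase-Glo 3/7 reagent incubated 30 minutes at room temperature. Compounds were preincubated with hNPCs for 1 hour; inhibition was calculated against uninfected and infected control wells.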
row,Structure (SMILES),"activity change, negative = inhibition"
1,Cc1ncsc1CCCl,-0.286% (inactive)
2,CC(=O)NC1CCSC1=O (configuration not stated),-1.54% (inactive)
3,COc1c2c(cc3c1OCO3)CCN(C)C2,-0.546% (inactive)
4,CCN[C@@H](C)Cc1cccc(C(F)(F)F)c1,2.83% (inactive)
5,Nc1nc(N)nc(NC2CC2)n1,19.2% (inactive)
6,CCN[C@H](C)Cc1cccc(C(F)(F)F)c1,-1.94% [at 92.8 µM] (inactive)
7,CC(C(=O)c1ccccc1)N(C)C (configuration not stated),2.21% (inactive)
8,CC(Cc1ccccc1)N(C)Cc1ccco1 (configuration not stated),9.08% (inactive)
9,c1ccc(N2CCNCC2)cc1,-0.975% (inactive)
10,CCN[C@@H](C)Cc1ccccc1,-1.43% [at 92.8 µM] (inactive)
11,CCC1(c2ccccc2)C(=O)N(COC)C(=O)N(COC)C1=O,8.18% (inactive)
12,COP(=S)(OC)Oc1ccc(SC)c(C)c1,12.3% (inactive)

# Assay: qHTS assay for measurement of the activity of small molecule inhibitors on Zika virus induced Caspase-3 activity in human astrocytoma cells (AID 1224859; active = well fitted inhibition curve with a large enough effect;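 note: plate controls were ZIKV-infected untreated cells for no effect and uninfected cells for full effect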)
# Conditions: SNB-19 ZIKV-induced caspase-3/7, luminescence, 6 h; series mostly up to 45.7 µM; activity change, negative = inhibition: at the top concentration
# Summary of the method: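 In SNB-19 cells plated at 250 cells/well and grown 16-20 h, compounds were applied 1 h before ZIKV (2 FFU/cell). Six hours later caspase-3/7 luminescence was recorded.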
Structure (SMILES),outcome,"activity change, negative = inhibition"
Cc1ncsc1CCCl,inactive,–
CC(=O)NC1CCSC1=O (configuration not stated),–,2.94% (inactive)
COc1c2c(cc3c1OCO3)CCN(C)C2,–,7.63% (inactive)
CCN[C@@H](C)Cc1cccc(C(F)(F)F)c1,–,-15% (inactive)
Nc1nc(N)nc(NC2CC2)n1,–,8.45% (inactive)
CCN[C@H](C)Cc1cccc(C(F)(F)F)c1,–,4.7% [at 92.8 µM] (inactive)
CC(C(=O)c1ccccc1)N(C)C (configuration not stated),–,-3.66% (inactive)
CC(Cc1ccccc1)N(C)Cc1ccco1 (configuration not stated),–,1.4% (inactive)
c1ccc(N2CCNCC2)cc1,–,10% (inactive)
CCN[C@@H](C)Cc1ccccc1,–,-1.73% [at 92.8 µM] (inactive)
CCC1(c2ccccc2)C(=O)N(COC)C(=O)N(COC)C1=O,–,-9.31% (inactive)
COP(=S)(OC)Oc1ccc(SC)c(C)c1,–,23% (inactive)
